# Data as given in PubChem BioAssay (NCATS).
# Inconclusive results are not listed. Entries that show only a call come without a potency. Active and inactive are the calls of the source. Unless noted, calls come from the whole dose curve. Numbered stars: 1 amine (or outer) side, 2 acyl side, 3 side chain; on linkers, the order of the positions; unused ones are H or OH. Bridge positions count the residues as written; N and C are the ends. Square brackets hold non-standard residues; d marks the D form. Peptide text beside a SMILES is read from it. I, II: the chains in the order shown. Actinocin(9to1) = Cc1c2oc3c(C)ccc(C(=O)[*:1])c3nc-2c(C(=O)[*:2])c(N)c1=O; NMeV = CN[CH](C(=O)O)C(C)C; Sar = CNCC(=O)O
# How the values were obtained:
# [1] = Validation screen for inhibitors of Lassa infection (AID 463096)
# [2] = Inducers of the Endoplasmic Reticulum Stress Response (ERSR) in human glioma: Validation (AID 504836; active = well fitted curve in the direction sought with a large enough effect; an effect the other way counts as inactive or inconclusive)
# In short: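 Stably transfected U87-MG glioma cells carrying a GRP78-based luciferase sensor; 16 h compound incubation. Luminescence end-point read 10 min after Bright-Glo addition at room temperature.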
# [3] = qHTS for Inhibitors of the Functional Ribonucleoprotein Complex (vRNP) of Lassa (LASV) Arenavirus: LASV Primary Screen - GLuc reporter signal (AID 1347082; calls by dose curve; tested in HEK293 reporter line; note: nearly all actives have a fitted effect of over 60% in size; note: potency is the fitted concentration of half-maximal effect)
# [4] = qHTS for Inhibitors of the Functional Ribonucleoprotein Complex (vRNP) of Lassa (LASV) Arenavirus: Viability assay - alamar blue signal for LASV Primary Screen (AID 1347083; calls by dose curve; tested in HEK293 reporter line; note: nearly all actives have a fitted effect of over 80% in size; note: potency is the fitted concentration of half-maximal effect)
# [5] = qHTS for Inhibitors of the Functional Ribonucleoprotein Complex (vRNP) of Lymphocytic Choriomeningitis Arenaviruses (LCMV): Viability assay - alamar blue signal for LCMV Primary Screen (AID 1347085; calls by dose curve; tested in HEK293 reporter line; note: nearly all actives have a fitted effect of over 80% in size; note: potency is the fitted concentration of half-maximal effect)
# [6] = biological target: Nucleoprotein (Lymphocytic choriomeningitis virus (strain Armstrong)) (UniProt P09992); assay: qHTS for Inhibitors of the Functional Ribonucleoprotein Complex (vRNP) of Lymphocytic Choriomeningitis Arenaviruses (LCMV): LCMV Primary Screen - GLuc reporter signal (AID 1347086); note: nearly all actives have a fitted effect of over 70% in size; note: potency is the fitted concentration of half-maximal effect
# Chain of Nucleoprotein (Lymphocytic choriomeningitis virus (strain Armstrong)) (P09992 whole entry, looked up): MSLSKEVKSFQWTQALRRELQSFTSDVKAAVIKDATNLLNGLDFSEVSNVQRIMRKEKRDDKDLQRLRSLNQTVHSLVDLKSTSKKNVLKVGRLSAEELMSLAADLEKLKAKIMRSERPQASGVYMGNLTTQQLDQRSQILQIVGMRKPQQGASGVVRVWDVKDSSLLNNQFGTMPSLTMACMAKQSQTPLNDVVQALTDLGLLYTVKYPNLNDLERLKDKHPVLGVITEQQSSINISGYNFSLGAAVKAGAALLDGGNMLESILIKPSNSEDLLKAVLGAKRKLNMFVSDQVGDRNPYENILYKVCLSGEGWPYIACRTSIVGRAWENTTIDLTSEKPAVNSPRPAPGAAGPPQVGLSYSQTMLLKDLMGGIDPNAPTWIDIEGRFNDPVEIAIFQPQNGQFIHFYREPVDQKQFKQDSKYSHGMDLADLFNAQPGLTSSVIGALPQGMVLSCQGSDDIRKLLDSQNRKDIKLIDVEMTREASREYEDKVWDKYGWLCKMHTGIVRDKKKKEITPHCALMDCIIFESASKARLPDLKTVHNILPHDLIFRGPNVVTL
# [7] = Primary qHTS to identify inhibitors of SARS-CoV-2 cell entry (AID 1645846); settings: activity change, negative = inhibition: at 57.1 µM (top of the series) unless noted; note: nearly all actives have a fitted effect of over 45% in size; note: potency is the fitted concentration of half-maximal effect
# In short: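 Inhibition of spike-mediated entry was scored in human ACE2-transfected Expi293F cells. Particles were MLV-pseudotyped with Wuhan-Hu-1 S carrying a 19-aa C-terminal deletion; signal was luciferase after two days, scaled between spike PP and fusion-protein-free PP.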
# [8] = biological target: Cytochrome P450 3A4 (Homo sapiens) (UniProt P08684); assay: qHTS Assay for Inhibitors and Substrates of Cytochrome P450 3A4 (AID 884; active = well fitted curve in the direction sought with a large enough effect; an effect the other way counts as inactive or inconclusive; note: nearly all actives have a fitted effect of over 50% in size)
# Chain of Cytochrome P450 3A4 (Homo sapiens) (P08684 whole entry, looked up): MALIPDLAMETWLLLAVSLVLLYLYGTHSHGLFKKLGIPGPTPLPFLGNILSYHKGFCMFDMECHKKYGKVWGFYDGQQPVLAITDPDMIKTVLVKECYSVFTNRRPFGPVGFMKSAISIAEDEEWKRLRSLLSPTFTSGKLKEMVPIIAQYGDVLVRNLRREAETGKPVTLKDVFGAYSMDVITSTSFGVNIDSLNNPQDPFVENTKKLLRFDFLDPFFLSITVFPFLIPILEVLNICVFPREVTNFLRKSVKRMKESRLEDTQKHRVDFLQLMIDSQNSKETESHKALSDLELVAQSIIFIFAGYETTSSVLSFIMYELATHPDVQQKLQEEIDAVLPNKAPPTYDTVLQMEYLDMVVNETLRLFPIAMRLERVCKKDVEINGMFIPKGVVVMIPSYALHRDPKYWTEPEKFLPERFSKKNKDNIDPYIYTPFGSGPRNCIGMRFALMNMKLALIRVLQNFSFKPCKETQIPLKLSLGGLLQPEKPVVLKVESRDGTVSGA
# In short: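 Luminescent readout of luciferin produced by CYP3A4 (20 nM) dealkylation of Luciferin-PPXE, 25 uM (its KM). NADPH-driven reaction ran 60 min at RT after 10 min compound preincubation; data scaled to 57 uM ketoconazole as 100% inhibition.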
# [9] = MultiTox-Fluor Cytotoxicity Assay - LYMP1-003 - Dead Cells (AID 961; active = well fitted curve in the direction sought with a large enough effect; an effect the other way counts as inactive or inconclusive; note: nearly all actives have a fitted effect of over 70% in size)
# In short: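 Dead-cell protease release, detected as bis-AAF-R110 fluorescence at 485/520 nm, was measured in LYMP1-003 cells after 16 h compound treatment at 37 C. AC50 values came from Hill-modeled qHTS curves normalized to DMSO (0%) and 15 uM tetraoctylammonium bromide (100%).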
# [10] = Cell Viability - LYMP1-003 - Assay at 40 hr (AID 964; active = well fitted curve in the direction sought with a large enough effect; an effect the other way counts as inactive or inconclusive; note: nearly all actives have a fitted effect of over 60% in size)
# In short: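 Luminescent ATP signal (CellTiter-Glo) served as the viability read-out after 40 hr compound treatment of human lymphoblastoid LYMP1-003 cells at 37 C. Decreases in ATP were fitted with the Hill equation to give AC50.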
# [11] = Cell Viability - LYMP1-002 - Assay at 40 hr (AID 994; active = well fitted curve in the direction sought with a large enough effect; an effect the other way counts as inactive or inconclusive; note: nearly all actives have a fitted effect of over 60% in size)
# In short: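 Cells are plated at 2500 per well and rested 5 hr at 37 C. Compounds are added and incubated 40 hr at 37 C. CellTiter-Glo reagent is added for 30 min at room temperature before luminescence is read.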
# [12] = biological target: Nuclear receptor ROR-gamma (Homo sapiens) (UniProt P51449); assay: qHTS assay for small molecule antagonists of the retinoid-related orphan receptor gamma (ROR-gamma) signaling pathway (AID 651802; active = well fitted curve in the direction sought with a large enough effect; an effect the other way counts as inactive or inconclusive;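 note: CHO cells with doxycycline-induced ROR-gamma expression; nearly all actives have a fitted effect of over 60% in size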)
# Chain of Nuclear receptor ROR-gamma (Homo sapiens) (P51449 whole entry, looked up): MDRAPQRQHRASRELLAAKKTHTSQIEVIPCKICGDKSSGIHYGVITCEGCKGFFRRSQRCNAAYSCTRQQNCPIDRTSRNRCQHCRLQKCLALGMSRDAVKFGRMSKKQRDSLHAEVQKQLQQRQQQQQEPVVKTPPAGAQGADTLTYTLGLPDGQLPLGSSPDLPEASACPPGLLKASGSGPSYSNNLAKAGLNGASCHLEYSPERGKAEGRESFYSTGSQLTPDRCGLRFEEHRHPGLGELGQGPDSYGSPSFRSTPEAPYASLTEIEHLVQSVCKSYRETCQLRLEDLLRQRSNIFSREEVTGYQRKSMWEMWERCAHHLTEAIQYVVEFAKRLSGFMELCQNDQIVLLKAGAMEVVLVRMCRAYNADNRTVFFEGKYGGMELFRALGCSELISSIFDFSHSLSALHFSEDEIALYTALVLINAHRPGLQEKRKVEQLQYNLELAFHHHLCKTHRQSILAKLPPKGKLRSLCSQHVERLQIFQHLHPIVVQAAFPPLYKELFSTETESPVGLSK
# In short: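 Steps: cells dispensed; compound or DMSO transferred by pin tool; doxycycline added to induce the ROR response element-driven luciferase; plates held 16hr at 37C; ONE-Glo added and luminescence measured.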
# [13] = qHTS assay for small molecule agonists of the antioxidant response element (ARE) signaling pathway measured by Nrf2-dependant transcriptional activity - cell viability counter screen (AID 720653; active = well fitted curve in the direction sought with a large enough effect in the repeat runs; an effect the other way counts as inactive or inconclusive); settings: ARE-bla HepG2 viability, CellTiter-Glo ATP luminescence, 16 h; max response: stronger effect = lower value
# In short: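 ARE-bla HepG2 cells treated with compounds for 16 h at 37C; this counter screen measures viability as intracellular ATP by CellTiter-Glo luminescence after 30 min at room temperature.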
# [14] = biological target: Alpha-galactosidase (Coffea arabica) (UniProt Q42656); assay: Counterscreen for Glucocerebrosidase Inhibitors: qHTS Assay for Coffee Bean alpha-Galactosidase at pH 4.5 (AID 957; active = well fitted curve in the direction sought with a large enough effect; an effect the other way counts as inactive or inconclusive)
# Chain of Alpha-galactosidase (Coffea arabica) (Q42656 whole entry, looked up): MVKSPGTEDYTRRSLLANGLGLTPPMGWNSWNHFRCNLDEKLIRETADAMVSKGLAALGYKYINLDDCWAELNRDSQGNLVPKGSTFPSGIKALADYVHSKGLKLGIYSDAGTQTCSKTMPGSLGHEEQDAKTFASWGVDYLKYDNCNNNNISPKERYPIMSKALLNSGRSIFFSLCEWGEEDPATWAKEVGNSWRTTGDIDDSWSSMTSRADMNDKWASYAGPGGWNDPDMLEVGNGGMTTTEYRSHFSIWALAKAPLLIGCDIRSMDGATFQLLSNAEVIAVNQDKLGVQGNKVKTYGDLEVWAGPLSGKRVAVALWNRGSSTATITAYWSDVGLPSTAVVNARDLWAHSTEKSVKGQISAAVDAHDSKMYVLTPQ
# In short: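 Enzyme is added first (2 nM final), then compounds titrated from 0.7 nM to 77 uM, then 80 uM 4-methylumbelliferyl alpha-D-galactopyranoside; after 20 min at room temperature a pH 10 NaOH/glycine stop precedes fluorescence reading at 365/440 nm.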
# [15] = biological target: Nuclear receptor subfamily 1 group I member 3 (Homo sapiens) (UniProt Q14994); assay: Primary qHTS for antagonist of constitutive androstane receptor (CAR) against the NCATS DSHEA and TCM libraries (AID 1794836; active = well fitted curve in the direction sought with a large enough effect; an effect the other way counts as inactive or inconclusive;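 note: HepG2 cells stably expressing hCAR with CYP2B6 luciferase reporter stimulated by CITCO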)
# Chain of Nuclear receptor subfamily 1 group I member 3 (Homo sapiens) (Q14994 whole entry, looked up): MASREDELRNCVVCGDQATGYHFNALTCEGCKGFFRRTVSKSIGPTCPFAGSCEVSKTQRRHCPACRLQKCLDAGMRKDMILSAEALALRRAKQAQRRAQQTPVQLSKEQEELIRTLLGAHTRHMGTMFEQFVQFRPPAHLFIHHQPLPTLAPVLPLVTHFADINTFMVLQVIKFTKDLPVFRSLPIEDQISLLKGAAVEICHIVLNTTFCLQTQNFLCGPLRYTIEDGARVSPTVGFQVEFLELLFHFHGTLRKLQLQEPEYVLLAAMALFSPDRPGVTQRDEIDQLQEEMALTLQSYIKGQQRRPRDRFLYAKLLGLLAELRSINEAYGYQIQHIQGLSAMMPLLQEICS
# In short: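 HepG2-CYP2B6-hCAR cells, attached 5 h, given compounds plus CITCO agonist […], incubated 24 h at 37 C. Luciferase luminescence read, multiplexed with CellTiter-Fluor viability (Ex/Em 405/540 nm).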
smiles,measurement,setting,value
Oc1cc(O)cc(/C=C/c2ccc(O)c(O)c2)c1,Potency,[1],inactive
same,outcome,[2],inactive
same,Potency,[3],inactive
same,Potency,[4],inactive
same,Potency,[5],inactive
same,Potency,[6],inactive
same,"activity change, negative = inhibition",[7],-97.4%
Cc1cc(CN2CCN(c3c(Br)cnc4nc(-c5ccc(N6CCN(C)CC6)cc5)[nH]c34)CC2)no1,Potency,[3],inactive
same,Potency,[4],inactive
same,Potency,[5],inactive
same,Potency,[6],inactive
same,Potency,[7],3160 nM (active)
CC(C)COC(=O)c1ccccc1C(=O)OCC(C)C,Potency,[8],inactive
same,Potency,[9],inactive
same,Potency,[10],inactive
same,Potency,[11],inactive
same,Potency,[12],inactive
same,max response,[13],7.97% (inactive)
same,Potency,[3],inactive
same,Potency,[4],inactive
same,Potency,[5],inactive
same,Potency,[6],inactive
C=Cc1c(C)c2cc3nc(cc4[nH]c(cc5nc(cc1[nH]2)C(C)=C5CCC(=O)O)c(CCC(=O)OC)c4C)[C@@]1(C)C3=CC=C(C(=O)OC)[C@H]1C(=O)OC,Potency,[3],1720 nM (active)
same,Potency,[4],344 nM (active)
same,Potency,[5],172 nM (active)
same,Potency,[6],217 nM (active)
same,Potency,[7],inactive
Cc1ccc(C(=O)N(CCCN)[C@@H](c2oc3cc(Cl)ccc3c(=O)c2Cc2ccccc2)C(C)C)cc1,Potency,[3],inactive
same,Potency,[4],inactive
same,Potency,[5],inactive
same,Potency,[6],inactive
same,"activity change, negative = inhibition",[7],-98.4%
Cc1nc(N)ncc1-c1nc(N2CCOCC2)c2sc(C(C)(C)O)cc2n1,Potency,[3],1530 nM (active)
same,Potency,[4],863 nM (active)
same,Potency,[5],1090 nM (active)
same,Potency,[6],1720 nM (active)
same,Potency,[7],7940 nM (active)
CSc1cccc(Nc2ncc3cc(-c4c(Cl)cccc4Cl)c(=O)n(C)c3n2)c1,Potency,[3],inactive
same,Potency,[4],inactive
same,Potency,[5],inactive
same,Potency,[6],inactive
same,"activity change, negative = inhibition",[7],-95.8%
Cc1noc(-c2ccc(CSCCC(=O)O)cc2)c1NC(=O)OC(C)c1ccccc1Cl (stereo not given),Potency,[3],inactive
same,Potency,[4],inactive
same,Potency,[5],inactive
same,Potency,[6],inactive
same,"activity change, negative = inhibition",[7],-12.6%
CCn1nnc2c(N3CCOCC3)nc(-c3ccc(NC(=O)Nc4ccc(C(=O)N5CCN(C)CC5)cc4)cc3)nc21,Potency,[3],54.4 nM (active)
same,Potency,[4],24.3 nM (active)
same,Potency,[5],30.6 nM (active)
same,Potency,[6],38.5 nM (active)
same,"activity change, negative = inhibition",[7],-84.5%
C=CC(=O)N1CCc2ccc(-n3c(=O)ccc4cnc5ccc(-c6cnn(C)c6)cc5c43)cc21,Potency,[3],inactive
same,Potency,[4],inactive
same,Potency,[5],inactive
same,Potency,[6],inactive
same,Potency,[7],3550 nM (active)
Nc1ncnc2c1c(-c1cnc3[nH]ccc3c1)nn2C1CCCC1,Potency,[3],6850 nM (active)
same,Potency,[4],1720 nM (active)
same,Potency,[5],2170 nM (active)
same,Potency,[6],6110 nM (active)
same,Potency,[7],10000 nM (active)
CCCc1c(OCCCOc2ccc(OCC(=O)O)cc2)ccc(C(C)=O)c1O,outcome,[14],inactive
same,Potency,[1],inactive
same,outcome,[2],inactive
same,Potency,[3],inactive
same,Potency,[4],inactive
same,Potency,[5],inactive
same,Potency,[6],inactive
same,"activity change, negative = inhibition",[7],-13.9%
CNC(=O)c1ccc(C)c(-n2c(C)cc(OCc3ccc(F)cc3F)c(Br)c2=O)c1,Potency,[3],inactive
same,Potency,[4],inactive
same,Potency,[5],inactive
same,Potency,[6],inactive
same,Potency,[7],22400 nM (active)
"Cc1c2oc3c(C)ccc(C(=O)NC4C(=O)NC(C(C)C)C(=O)N5CCCC5C(=O)N(C)CC(=O)N(C)C(C(C)C)C(=O)OC4C)c3nc-2c(C(=O)NC2C(=O)NC(C(C)C)C(=O)N3CCCC3C(=O)N(C)CC(=O)N(C)C(C(C)C)C(=O)OC2C)c(N)c1=O (stereo not given) (I: TVP[Sar][NMeV] / II: TVP[Sar][NMeV]; ester I:1-I:C, II:1-II:C; linker I:N-II:N via Actinocin(9to1); configuration not given here)",Potency,[3],inactive
same,Potency,[4],inactive
same,Potency,[5],inactive
same,Potency,[6],inactive
same,"activity change, negative = inhibition",[7],-91.5% [at 27.1 µM]
CC(=O)OC/C=C/c1ccccc1,Potency,[3],inactive
same,Potency,[4],inactive
same,Potency,[5],inactive
same,Potency,[6],inactive
same,Potency,[15],inactive
